This note sets out measurements from PubChem BioAssay AID624417 (National Center for Advancing Translational Sciences (NCATS), 2012).

Structures are written as SMILES. Hit rate of the full screen: of about 410,000 compounds, about 6,400 (1.6%) were called active. Entries that show only a call come without a potency. About 20% were inconclusive and are not listed. The call rests on the fitted dose curve; in most records, active means well fitted inhibition curve with a large enough effect; inconclusive means small, poorly fitted or top-dose-only effect; inactive means no such curve, though single readings can be large or run the other way. The full list was thinned out, with actives kept by preference.
Potency means the concentration at half of the fitted maximal effect.

Sequence of Glucagon-like peptide 1 receptor (Homo sapiens) (P43220 whole entry, looked up): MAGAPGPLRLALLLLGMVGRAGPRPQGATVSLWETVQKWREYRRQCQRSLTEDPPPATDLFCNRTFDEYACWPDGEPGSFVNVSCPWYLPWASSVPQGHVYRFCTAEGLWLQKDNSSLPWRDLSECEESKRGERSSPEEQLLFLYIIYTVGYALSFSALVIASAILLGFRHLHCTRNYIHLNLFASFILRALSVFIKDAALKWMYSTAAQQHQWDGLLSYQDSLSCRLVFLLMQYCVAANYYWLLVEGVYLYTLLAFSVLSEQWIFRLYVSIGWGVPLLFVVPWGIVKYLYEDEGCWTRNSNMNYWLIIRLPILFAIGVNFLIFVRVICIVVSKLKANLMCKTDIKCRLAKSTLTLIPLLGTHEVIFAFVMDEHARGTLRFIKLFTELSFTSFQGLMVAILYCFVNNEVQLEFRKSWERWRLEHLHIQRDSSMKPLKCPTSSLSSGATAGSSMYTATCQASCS

For the assay, the target named is Glucagon-like peptide 1 receptor (Homo sapiens) (UniProt P43220). In words: qHTS of GLP-1 Receptor Inverse Agonists (Inhibition Mode). Further: nearly all actives have a fitted effect of over 55% in size. Conditions: HEK293 GLP-1R CRE-luciferase, luminescence, 24 h, GLP-1R form is constitutively active; series mostly up to 38.3 µM. Put shortly:
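Stable HEK293 clone (constitutively active GLP-1R + cAMP-response luciferase); 200 cells/uL plated, 12 h pre-culture, compound 24 hr, 37 deg C/5% CO2; detection reagent 12 min RT; luminescence.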
In general terms: Quantitative high-throughput screening tests each substance at several concentrations.
On to `Cc1[nH]c2ccccc2c1C(=O)C(C)Sc1nnc(C2CC2)o1` (stereo not drawn), for which the Potency entry is “inactive”.

As to `Cc1ccc(C)c(NC(=S)NNC(=S)Nc2ccc(C(C)C)cc2)c1`, the Potency is 3.55 µM (active).

On to `O=S1(=O)CC(N2CCSCC2)CN1Cc1cn(Cc2cccc(Cl)c2)nn1` (stereo not drawn), for which the Potency entry is “inactive”.

With `CCOc1ccc2[nH]c(=O)c(CN(CCCO)S(=O)(=O)c3ccc(F)cc3)cc2c1`, the Potency result was “inactive”.

For `Cc1ccc(-c2cnc(C3CC3)o2)cc1S(=O)(=O)Nc1cccc(C)c1C`, the Potency entry is “inactive”.

Consider `COC(=O)NC1(C(F)(F)F)NC(=O)N(C2CCCCC2)C1=O` (stereo not drawn), for which the Potency entry was “inactive”.

As for `CC1Cc2ccccc2N1S(=O)(=O)c1cccc(C(=O)NCC(c2ccco2)N2CCCC2)c1` (stereo not drawn), the Potency was 10 µM (active).

For `CCOc1ccc(S(=O)(=O)Nc2ccc(C(=O)NCCCN3CCCC3=O)cc2)cc1`, the Potency entry is “inactive”.

`CC1CN(c2nc(Nc3ccccc3)nc(N)c2[N+](=O)[O-])CC(C)O1` (stereo not drawn): the Potency result is “inactive”.

With `CCOC(=O)C1(S(=O)(=O)c2ccc(Cl)cc2)CCN(Cc2ccccc2)CC1`, the Potency result was “inactive”.

On to `COc1cccc(-c2nc(CS(=O)(=O)CC(=O)NCCc3ccc(OC)c(OC)c3)c(C)o2)c1`, for which the Potency entry is “inactive”.

As for `CCC1(CC)Cc2ccccc2-c2nc(CCl)[nH]c(=O)c21`, the Potency entry is “inactive”.

For the compound `CC(C)(C)C(=O)c1c(N)[nH]c(C(=O)c2ccccc2)c1-c1ccc(F)cc1`, the Potency entry was “inactive”.

On to `COc1cc(CNc2ncnc3c2ncn3[C@H]2CN(Cc3cccs3)C[C@@H](CO)O2)cc(OC)c1OC`, for which the Potency result was “inactive”.

As for `COCCCn1c(C(=O)NC2CCCCC2)cc2c(=O)n3cccc(C)c3nc21`, the Potency entry was “inactive”.

Regarding `CN(Cc1ccccc1)C(=O)COc1ccccc1`, the Potency result is “inactive”.

As to `C[C@H](NC(=O)[C@@H]1CCCN1C(=O)[C@@H]1CCCN1C(=O)c1ccccc1)c1ccccc1`, the Potency entry was “inactive”.

On to `COc1ccc(CNCCCO)cc1OC`, for which the Potency entry was “inactive”.

Regarding `O=C(C[C@H]1CC[C@H]2[C@@H](COC[C@H](O)CN2C(=O)c2ccccn2)O1)N1CCN(c2ccccc2)CC1`, the Potency result is “inactive”.

As to `O=C1NC[C@H](Cc2ccc(O)cc2)N(C[C@@H]2CCCN2C[C@H](Cc2ccccc2)N2C[C@H](Cc3ccccc3)N(CC3CCCCC3)C(=O)C2=O)C1=O`, the Potency entry was “inactive”.

Consider `Cc1noc(C)c1NC(=O)N(C)C[C@@H]1Oc2cc(Br)ccc2S(=O)(=O)N([C@@H](C)CO)C[C@H]1C`, for which the Potency result was “inactive”.

For `Nc1nc2cc(Cl)ccc2n1N`, the Potency result is “inactive”.

For `COc1ccc2[nH]c(=O)c(CN(Cc3cccnc3)S(=O)(=O)c3ccccc3F)cc2c1`, the Potency was 5.01 µM (active).

On to `CC(=O)Oc1cc2c(C(=O)NCCN3CCOCC3)c(C)oc2c2ccccc12`, for which the Potency is 10 µM (active).

Turning to `CCOc1ccc(S(=O)(=O)NCCC(=O)NNC(=O)c2ccc(F)cc2)cc1`, the Potency result is “inactive”.

For the compound `CN(C)CCNC(=O)/C(=C/c1cccc([N+](=O)[O-])c1)NC(=O)c1ccccc1`, the Potency result was “inactive”.

With `Cc1cccc(C(=O)N2CCN(S(=O)(=O)N3CCCCC3)CC2)c1`, the Potency entry is “inactive”.

As to `O=C(NCc1ccncc1)c1cccc(NS(=O)(=O)c2ccc(F)c(F)c2)c1`, the Potency entry is “inactive”.

With `Cc1ccc(Nc2ccc3cc(S(=O)(=O)N4CCCCC4)ccc3n2)cc1F`, the Potency was 2.82 µM (active).

Consider `CNC(=O)C[C@H]1C(=O)N(Cc2ccccc2)C[C@@H]1CSC`, for which the Potency entry is “inactive”.

`O=C(N/N=C/c1ccc(OC(=O)c2ccccc2Cl)cc1)c1ccc(O)cc1`: the Potency entry was “inactive”.

As to `Cc1nc(Nc2ccccc2F)c2nnn(Cc3ccccc3Cl)c2n1`, the Potency entry was “inactive”.

As to `Cc1nnsc1C(=O)NCc1c(F)cccc1Cl`, the Potency entry is “inactive”.

As to `Cc1csc(=O)n1CCC(=O)OCC(=O)Nc1ccc(N2CCOCC2)cc1`, the Potency result was “inactive”.

Turning to `Nc1ncnc2c1ncn2[C@@H]1O[C@H](C(=O)N2CCCN(Cc3ccccc3F)CC2)[C@@H](O)[C@H]1O`, the Potency result was “inactive”.

`COc1ccccc1C(=O)Nc1ccc(C)c(S(=O)(=O)N2CCCCC2)c1`: the Potency is 14.1 µM (active).

Consider `CN1OC[C@@H]2CN(C(=O)c3cccc4ccccc34)[C@H](c3ccc(N4CCCCC4)cc3)C[C@@H]21`, for which the Potency result was “inactive”.

With `CC1(C(=O)NS(=O)(=O)C2CC2)CCCN(C(=O)CSc2ccccc2)C1` (stereo not drawn), the Potency result is “inactive”.

`CCCC(=O)NC(Nc1ccccc1OC)C(Cl)(Cl)Cl` (stereo not drawn): the Potency entry is “inactive”.

On to `Cn1c(Nc2ccc(F)cc2)nc2cc(-c3ccsc3)sc2c1=O`, for which the Potency result was “inactive”.

Turning to `CC(=O)Nc1ccc(-c2ccnc3c2CC(C(=O)NC(C)C)O3)cc1` (stereo not drawn), the Potency result was “inactive”.

With `Cc1ccc(S(=O)(=O)N(Cc2nc(-c3ccc(Cl)cc3)no2)C2CCCCC2)cc1`, the Potency was 10 µM (active).

Take `CC1=NN(C(=O)c2ccc(Br)cc2)C(O)(c2ccccc2)C1` (stereo not drawn): the Potency is 1.12 µM (active).

For `Cc1ccc(NS(=O)(=O)c2ccc(C)c(NC(=O)COc3ccc4ccccc4c3)c2)c(C)c1`, the Potency is 5.01 µM (active).

For `COc1ccccc1Cc1c(-c2ccc(Cl)cc2)nc2c3ccccc3ccn12`, the Potency entry is “inactive”.

Turning to `Cc1ccccc1N1CCN(Cc2nc(Cc3ccccc3F)no2)CC1`, the Potency was 11.2 µM (active).

Regarding `CC(C)c1ccc2c(c1)c(SC(C)(C)C)c(CC(C)(C)C(=O)O)n2Cc1ccc(Cl)cc1`, the Potency is 2.82 µM (active).

For `Cc1ccc(C(=O)NC(C)C(c2cccs2)N2CCOCC2)cc1C` (stereo not drawn), the Potency result is “inactive”.

As for `Cc1ccc(S(=O)(=O)N2CCN(c3ccccc3)CC2)cc1C`, the Potency entry is “inactive”.

On to `CCCS(=O)(=O)N1CCC(CCOc2ccccc2)(C(=O)OCC)CC1`, for which the Potency result is “inactive”.

With `Cc1cn([C@H]2C[C@H](O)[C@@H](/C=C/C(=O)NCCCc3ccccc3)O2)c(=O)[nH]c1=O`, the Potency entry was “inactive”.

In the case of `O=C(NCc1ccccn1)[C@@H]1CCCN1C(=O)[C@@H]1CCCN1C(=O)c1ccccc1`, the Potency result is “inactive”.

For `COc1ccc(NC(=O)c2cc(-c3ccc(C)o3)nc3ccccc23)cc1`, the Potency entry was “inactive”.

As for `CCOC1=C2[C@@H](CN(S(=O)(=O)c3ccc(C)cc3)[C@H]2c2ccccc2F)[C@H]2C(=O)N(Cc3ccccc3)C(=O)[C@H]2C1`, the Potency entry is “inactive”.

`CCN(Cc1ccncc1)C(=S)Nc1ccccc1C`: the Potency entry is “inactive”.

As to `CCOC(=O)[C@]12CCCC=C1N(CCC1=CCCCC1)C(=O)[C@H](CC(=O)NCCCOC)C2`, the Potency result was “inactive”.

Regarding `COc1ccc(CNC2CCCCC2)cc1`, the Potency result was “inactive”.

With `CCc1nc2c(OCCc3cccc(OC)c3)cccn2c1N(C)C(=O)c1ccc(C)cc1`, the Potency entry was “inactive”.

For `CCC1NC(=O)c2cccnc2-n2c1nc1ccc(C)cc1c2=O` (stereo not drawn), the Potency result was “inactive”.

Take `CCOC(=O)c1c(NC(=S)SC)sc(C(=O)N2CCc3ccccc3C2)c1C`: the Potency result is “inactive”.

With `C[C@H]1NS(=O)(=O)c2cc(Cl)ccc2O[C@@H]1c1ccccc1`, the Potency entry was “inactive”.

On to `Cn1c2ccccc2c2c(C(=O)N3CCN(c4ccc(F)cc4)CC3)cn(C3CCCC3)c(=O)c21`, for which the Potency was 10 µM (active).

As for `CCOc1ccc(CNC(=O)C2CCN(c3nnc(-n4cccc4CNc4ccc(C)cc4)s3)CC2)cc1OC`, the Potency entry is “inactive”.

Take `O=C(C=CC(=O)Nc1ccc(F)cc1F)Nc1ccc(F)cc1F`: the Potency entry is “inactive”.

`CCCCN(Cc1ccccc1)C(=O)C1CCN(Cc2sccc2C)CC1`: the Potency was 7.08 µM (active).

Turning to `COc1cc2nnn(-c3ccncc3)c2cc1OC`, the Potency entry is “inactive”.

Regarding `COCCNC(=S)N(Cc1cccnc1)Cc1ccc(OC)c(OC)c1`, the Potency entry is “inactive”.

As to `CCCCc1ccc(S(=O)(=O)NC(=O)C2(C)CCN2C(=O)c2ccccc2)cc1` (stereo not drawn), the Potency result is “inactive”.

On to `COc1ccc(-c2sc3ccccc3c2-c2ccc(OCCN3CCOCC3)cc2)cc1`, for which the Potency entry was “inactive”.

Regarding `O=C(NCCCN1CCN(c2ccc(F)cc2)CC1)Nc1ccc([N+](=O)[O-])cc1`, the Potency is 11.2 µM (active).

As for `O=C(COc1ccc(Cl)cc1)N(Cc1ccco1)Cc1ccco1`, the Potency was 10 µM (active).

Regarding `COC(=O)CN(c1nc(C)c(Cl)c(OC)n1)S(=O)(=O)c1ccc(C)cc1`, the Potency is 10 µM (active).

Regarding `CCOC(=O)C1(CCOc2ccccc2)CCN(Cc2ccc(C#CCCO)cc2)CC1`, the Potency was 7.94 µM (active).

In the case of `CC1Cc2ccccc2N1S(=O)(=O)c1cccc(C(=O)OCC(=O)N2CCOCC2)c1` (stereo not drawn), the Potency result was “inactive”.

With `Cc1ccc(C)c(NC(=S)NNC(=O)c2csc(C)c2)c1`, the Potency entry was “inactive”.

For the compound `Cc1ccc(Cl)cc1NC(=O)COC(=O)CC(C)(C)C`, the Potency result was “inactive”.

On to `COc1cc(NC(=O)c2cc(C3CC3)nc3c2c(C)nn3-c2ccccc2)cc(OC)c1`, for which the Potency is 10 µM (active).

Turning to `CCOC(=O)C1CCCN(C(=O)c2cc(-c3cccs3)oc2C)CC1` (stereo not drawn), the Potency entry was “inactive”.

For `Cc1cc2nc(NC(=O)c3ccc(S(=O)(=O)N4CCOCC4)cc3)sc2cc1C`, the Potency result is “inactive”.

For `CCC1CCCCN1CCCNC(=O)C1CCC(Cn2c(=O)[nH]c3ccccc3c2=O)CC1` (stereo not drawn), the Potency result was “inactive”.

Consider `COc1ccc(NC(=O)COC(=O)C2COc3ccccc3O2)cc1` (stereo not drawn), for which the Potency result was “inactive”.

`CCCNC(=O)c1cc(C2CCCCN2S(=O)(=O)c2ccc(C#N)cc2)on1` (stereo not drawn): the Potency result was “inactive”.

Take `CCOc1ccc2[nH]c(=S)sc2c1`: the Potency result is “inactive”.

As to `O=C(Cc1ccc([N+](=O)[O-])cc1)NCCS(=O)(=O)N1CCN(c2ccccc2)CC1`, the Potency entry was “inactive”.

On to `COc1cc(C(C)=O)ccc1OC(=O)CN1C(=O)c2ccccc2C1=O`, for which the Potency entry is “inactive”.

Regarding `COc1ccc2sc(-c3ccccc3OC)c(-c3ccc(OCCN4CCCC4)cc3)c2c1`, the Potency result is “inactive”.

For the compound `COCCNC(=O)C1CCCN(Cc2ccccc2Cl)CC1` (stereo not drawn), the Potency result was “inactive”.

With `Brc1ccc2nc(-c3ccccc3)c(Cc3ccccc3)n2c1`, the Potency entry was “inactive”.

Consider `COc1ccccc1NC(=O)C(CC(=O)O)Cc1cc(C)cc(C)c1` (stereo not drawn), for which the Potency entry is “inactive”.

For the compound `COc1ccc(CSc2nc(N3CCOCC3)c3c(c2C#N)CC(C)(C)OC3)cc1`, the Potency result is “inactive”.

For the compound `COC(=O)[C@]12CCCCC=C1N(Cc1ccc3c(c1)OCO3)C(=O)[C@H](CC(=O)N1CCOCC1)C2`, the Potency entry is “inactive”.

As for `CCNC(=O)C1CCCN(C(=O)c2ccc(OC)cc2OC)CC1` (stereo not drawn), the Potency result is “inactive”.

For `CCCS(=O)(=O)NC(=O)C1(C)CCN(C(=O)c2sccc2C)C1` (stereo not drawn), the Potency entry is “inactive”.
